Assay outcomes as filed in PubChem BioAssay.
Sampled rows, rich in hits. Any-hit rate of the full collection: about 19%.
IL1B secr inh: blocks inflammasome-driven IL-1 beta release | activity change, % at 57.5 µM | 4.7% of 360,000 active | THP-1 LPS/ATP IL-1B secretion, AlphaLISA, 16 h; stronger effect = lower value; in the data active = activity change below about -50%; inconclusive = mostly about -30% to -49%
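Secreted IL-1B measured by AlphaLISA bead assay after 16 h compound exposure of THP-1 cells; compounds (final up to 57.5 uM) added 1 h before LPS (250 ng/mL) and ATP (1.25 mM) stimulation; lower signal means less secretion.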
HT1080 IDH1KD tx: HT-1080 IDH1 knockdown cell toxicity (counter line); 2% of 360,000 active; Potency, µM (highest dose often 46.1 µM), for inactives: at the highest dose activity, negative = toxicity, most hits filed as cytotoxic; HT-1080 IDH1 knockdown viability, ATP luminescence, 48 h;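 note: potency is the fitted concentration of half-maximal effect; 0% = DMSO wells and -100% = cell-free medium wells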
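In this qHTS, HT-1080 cells depleted of IDH1 are exposed for 48 h at 37 °C to compound titrations. Toxicity is scored from CellTiter-Glo luminescence, with DMSO as full viability and medium alone as none.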
TDP1 cell CPT: growth inhibition of DT40 Tdp1-/-;hTDP1 cells with camptothecin (screen for TDP1 inhibitors). Potency, µM (series often up to 46.2 µM), inactives show at the top dose activity change, negative = growth inhibition, actives largely listed as inhibitors. 12% of 420,000 active. chicken DT40 Tdp1-/-;hTDP1 cells + 20 nM CPT, ATP luminescence, 48 h; note: potency is the fitted concentration of half-maximal effect; nearly all actives have a fitted effect of over 55% in size
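Chicken DT40 Tdp1-/- cells complemented with human TDP1, 400 cells/well, exposed to compounds plus 20 nM camptothecin for at least 48 h at 37 C; viability read as ATP content by CellTiter-Glo luminescence.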
HT1080NT lethal: kills 2HG-producing HT-1080-NT fibrosarcoma cells | Potency, µM (series often up to 46.1 µM), without a hit: at the top dose activity, negative = less viability, usual class: cytotoxic | 1.6% of 360,000 active | HT-1080-NT fibrosarcoma viability, CellTiter-Glo ATP luminescence, 48 h;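 note: NT is the 2HG producing partner of a matched IDH1 knockdown line; potency is the fitted concentration of half-maximal effect; 0% = DMSO-treated cells and -100% = media-only wells without cells; nearly all actives have a fitted effect of over 55% in size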
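Read-out is CellTiter-Glo luminescence after 10 minutes at room temperature, following 48 hours' compound treatment of HT-1080-NT cells (750 cells/well, RPMI, 5% FBS, 37 degrees C).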
DT40 TDP1 no CPT: qHTS for Inhibitors of human tyrosyl-DNA phosphodiesterase 1 (TDP1): qHTS in cells in absence of CPT. AID 686978, 2013. DT40 Tdp1-/- hTDP1 cells, no CPT, ATP luminescence, 48 h. Potency, µM (top dose mostly 46.2 µM), for inactives: at the highest dose activity change, negative = growth inhibition, actives largely listed as inhibitors. 15% of 420,000 active; note: potency is the fitted concentration of half-maximal effect; nearly all actives have a fitted effect of over 55% in size
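Compound effects on proliferation are scored in DT40 Tdp1-/-;hTDP1 cells in the absence of CPT. ATP levels (CellTiter-Glo luminescence) are recorded after a ≥48 hr, 37 °C incubation.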
The depositor's hits bear a star; i = inactive; u = inconclusive; x = no result given; [ ] = remark or other dose. Unless noted, calls come from the whole dose curve; as a rule, active = well fitted curve in the direction sought with a large enough effect; inconclusive = small, poorly fitted or top-dose-only effect, or another doubt; inactive = no such curve, though single readings can be large; an effect the other way counts as inactive or inconclusive. Unless noted, % is set by controls: 0 for no effect and ±100 for the full control effect.

SMILES	IL1B secr inh	HT1080 IDH1KD tx	TDP1 cell CPT	HT1080NT lethal	DT40 TDP1 no CPT
Nc1ncccc1OCc1ccc(Cl)c(Cl)c1	u	-17%	u	0%	26µM*
COc1ccc(Cl)cc1NS(=O)(=O)c1cn(C)nc1C	32	-4%	-6%	-8%	10%
COC(=O)CC1Oc2ccccc2N(Cc2ccc(C)cc2)C1=O (centres undefined)	30	3%	16µM*	-4%	26µM*
CC(Nc1nc(-c2ccncc2)nc2ccccc12)c1ccccc1 (centres undefined)	74	-15%	18µM*	-20%	18µM*
Brc1ccccc1OCCCCn1cnc2ccccc21	-84*	u	4.1µM*	-16%	10µM*
C=CCn1c(NC(=O)c2ccccc2Cl)c(C#N)c2nc3ccccc3nc21	-60*	-27%	16µM*	-23%	21µM*
Cc1ccc(N(C)C(=O)c2cnc(N3CCOCC3)c3ccccc23)cc1C	x	x	23µM*	x	u
CC(C)(C)S(=O)N1Cc2cc(C(=O)NCc3ccc(Oc4ccccc4)cc3)nc(-c3cccc(-c4cc5ccccc5o4)c3)c2[C@@H]1CCO (some centres undefined)	-6	u	u	23µM*	u
Cc1ccc(N2C(=O)N(c3ccc(C)cc3)C3CS(=O)(=O)CC32)cc1 (centres undefined)	19	6%	-12%	5%	-12%
C[C@@H]1CN([C@H](C)CO)C(=O)CCCn2cc(nn2)CO[C@H]1CN(C)C(=O)C1CCCCC1	-9	11%	-4%	19%	7%
Cc1cccc(N2CCN(Cc3nc(-c4cccc(Cl)c4)oc3C)CC2)n1	25	-17%	u	-9%	u
Cc1c(C(=O)N2CCOc3ccccc3C2)sc2ncnc(NCCCN3CCOCC3)c12	x	x	-1%	x	-7%
FC(F)(F)C(F)(F)C(F)(F)C(F)(F)C(F)(F)C(F)(F)F	x	x	2%	x	7%
COc1ccnc(Oc2ccccc2)c1C(=O)N/C=N/OCc1ccccc1	-3	-13%	-8%	0%	u
CCn1c(C(=O)N2CCC(C(=O)NCCc3ccc(OC)cc3OC)CC2)cc2sccc21	x	x	21µM*	x	15µM*
CN(Cc1nccn1C)C(=O)CC1C(=O)NCCN1CC(c1ccccc1)c1ccccc1 (centres undefined)	u	-8%	-7%	-1%	-28%
CCOc1ccc2nc(NS(=O)(=O)Cc3ccccc3)sc2c1	36	6.5µM*	3.3µM*	5.8µM*	4.6µM*
Cn1c(=O)c2c(-c3ccccc3)n(-c3cc([N+](=O)[O-])ccc3N)cc2n(C)c1=O	19	-3%	u	-4%	u
CC(OC(=O)Cc1ccccc1F)C(=O)Nc1ccc(Cl)cn1 (centres undefined)	8	0%	-21%	-1%	1%
COc1ccccc1NC(=O)N1CCN(c2ccc3nncn3n2)CC1	9	8%	-4%	9%	-4%
O=C(Nc1ccc2c(c1)OCO2)c1ccc2sc([C@@H]3O[C@H](CO)[C@H](O)[C@H](O)[C@H]3O)nc2c1	-7	-21%	u	-28%	1%
Cc1ccc2c(c1)Oc1ccccc1C=C2C(=O)O	23	19%	1%	11%	-23%
CSc1cccc(NC(=O)C2CCCN(c3ncnc4c3nc3n4CCCCC3)C2)c1 (centres undefined)	7	5%	u	2%	15µM*
CSCC[C@H](NC(=O)C1CCC(CNC(=O)[C@@H]2CCCN2C(=O)OC(C)(C)C)CC1)C(=O)O (some centres undefined)	-5	-4%	7%	0%	12%
Cc1ccc(S(=O)(=O)n2cccc2/C=C/[N+](=O)[O-])cc1	u	u	2.9µM*	u	2.9µM*
SMILES	IL1B secr inh	HT1080 IDH1KD tx	TDP1 cell CPT	HT1080NT lethal	DT40 TDP1 no CPT
CC(C)=CCN1CCN(Cc2cn(C(C)C)c3ccccc23)CC1CCO (centres undefined)	-4	-3%	18µM*	-3%	23µM*
O=C(NC(c1ccc(Cl)cc1)c1cnccn1)C1CCN(CCOc2ccc(F)cc2)CC1 (centres undefined)	u	u	u	u	18µM*
COc1cc2ncnc(NCc3ccccc3)c2cc1OC	u	-5%	u	0%	u
Cc1cccc(Nc2nnc(SCC(=O)NCC3CCCO3)s2)c1 (centres undefined)	18	2%	-26%	-2%	-20%
CC(C)CC(c1nc2ccccc2[nH]1)n1c(-c2ccccc2Br)nc2ccccc21 (centres undefined)	61	1%	-1%	8%	-6%
COc1ccc(CCN2CCCC(CN(C)C(=O)c3ccoc3C)C2)cc1 (centres undefined)	i	1%	-19%	-1%	-29%
O=S(=O)(NCc1ccccn1)c1ccccn1	28	21%	5%	12%	3%
CSc1ncccc1C(=O)N1CCOc2ccc(C(C)(O)CCn3cccn3)cc2C1 (centres undefined)	x	x	1%	x	-2%
Cc1ccc(C)c(C(=O)COC(=O)c2cc([N+](=O)[O-])ccc2N2CCOCC2)c1	-17	-14%	u	-16%	u
CCOc1ccc(NC2c3ccccc3C(=O)N2Cc2ccc3c(c2)OCO3)cc1 (centres undefined)	-27	-16%	u	-1%	16µM*
O=C(NCC(c1cccs1)N1CCOCC1)c1cc(F)cc(F)c1 (centres undefined)	21	5.8µM*	21µM*	7.3µM*	15µM*
O=C(c1ccncc1)N1CCC2(CC1)CN(c1ncccn1)C2	x	x	4%	x	-9%
CCc1ccc(NC(=O)CSc2nc3nccnc3c(=O)n2CCc2c[nH]c3ccccc23)cc1	x	x	8.2µM*	x	4.1µM*
O=C(Nc1ccccc1)c1ccc(Nc2c([N+](=O)[O-])cc([N+](=O)[O-])c3ccccc23)cc1	7	-21%	7.3µM*	-13%	10µM*
O=C(CCCn1c(=O)c2sccc2n(Cc2ccc(F)cc2)c1=O)NCc1ccco1	34	u	26µM*	10µM*	21µM*
COc1cccc(NC(=O)CN(C)C(=O)CCCc2nc3ccccc3c(=O)[nH]2)c1	13	-7%	-24%	-4%	17%
O=C(c1cnn2c(C(F)(F)F)cc(-c3cccs3)nc12)N1CCN(C(c2ccccc2)c2ccccc2)CC1	-29	4%	9.2µM*	-2%	13µM*
Cc1ccc(C(=O)NCc2ccccc2)cc1NC(=O)c1nsc2ccccc12	x	x	u	x	16µM*
